# Compounds without any hit were thinned out: in the full panel of roughly 83,000, 20% have a hit.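 Activity criterion: percent growth below 10, measured after cells in 96-well plates were exposed to a single compound concentration for 48 hours.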 A number with no mark means an inactive call. Active and inactive are the calls of the source.
# Tested on: HL-60(TB) leukemia
# Test: NCI-60 one-dose screen, 48 h (100 = growth as untreated, 0 = no growth, -100 = all killed)
# Conditions: 10 µM unless noted
row,SMILES,growth
1,CCCCn1c(-c2ccc(-c3nc(-c4ccc(Cl)cc4)no3)cc2)nc(-c2ccccc2)c1-c1ccccc1,61.4%
2,CC[C@@H]1O[C@H](O[C@@H](c2cnc[nH]2)[C@H](NC(=O)c2nc([C@H](CC(N)=O)NC[C@@H](N)C(N)=O)nc(N)c2C)C(=O)N[C@H](C)[C@H](O)[C@H](C)C(=O)N[C@@H](C(=O)NCCc2nc(-c3nc(C(=O)NCCCCN=C(N)N)cs3)cs2)[C@@H](C)O)[C@H](O[C@@H]2O[C@H](CO)[C@H](O)[C@H](OC(N)=O)[C@@H]2O)[C@H](C)[C@@H]1C,84.4%
3,O=C(Nc1ccc(N2CCNCC2)cc1)c1[nH]ncc1Nc1cc(Oc2ccccc2)ncn1,-49.6% (active)
4,COc1cc2c(cc1OCCCN1CCN(CCCOc3cc4c(cc3OC)C(=O)N3CCC[C@H]3C=N4)CC1)C=CC(C)(C)O2,10.2%
5,CCCN(CCC)CCCNC(=O)c1cc2c(-c3ccc(OC)c(OC)c3)nn(C)c2s1,-13.4% (active)
6,COc1ccc(/C=C/C(=O)Nc2ccc(-c3nc4ccc(F)cc4s3)cc2)cc1,91.4%
7,O=C(O)c1cn(C2CC2)c2cc(N3CCN(C(=O)Nc4nc(-c5ccc(Br)cc5)cs4)CC3)c(F)cc2c1=O,-2.62% (active)
8,C=C1C(=O)O[C@H]2[C@H]1CC/C(COC(=O)NCCc1ccc(Br)cc1)=C\CC[C@@]1(C)O[C@@H]21,-14% (active)
9,CC(C)(C)OC(=O)CC(S(=O)(=O)c1ccccc1)S(=O)(=O)c1ccccc1,76.2%
10,COC(=O)[C@]1(C)CCC[C@]2(C)[C@H]3C[C@H]4C(C(C)C)=C[C@]3(CC[C@H]21)[C@@H]1C(=O)CC[C@H](OCCC#N)[C@@H]14,113%
11,CCOCCc1c(O)nc(SC)[nH]c1=O,93.3%
12,NC1(C(=O)N[C@@H](CCO)c2ccc(Cl)cc2)CCN(c2ncnc3[nH]ccc23)CC1,60.7%
13,Cc1nc(Nc2ccc(F)c(Cl)c2)sc1C(=O)O,11.6%
14,Cn1ccc(=O)c(S(N)(=O)=O)c1,96.4%
15,Cc1ccc(-c2nc(C#N)c(S(=O)(=O)n3nc(C)cc3N)o2)cc1,16.6%
16,O=C1N(Cc2ccccc2Cl)c2ccccc2C12NN=C(c1ccccc1)S2 (stereo not given),58.5%
17,Cc1cc(C#Cc2ccc(C(C)(C)C)cc2)ccc1-n1c(/C=C/c2c(Cl)cccc2Cl)nc2ccccc2c1=O,99.6%
18,O=C(/C=C/c1cc([N+](=O)[O-])ccc1Cl)c1ccccc1,61.7%
19,N#Cc1c(Nc2ccc(N3CCOCC3)cc2)nc(SCC(=O)c2ccc(Br)cc2)nc1-c1ccccc1,86.2%
20,COc1ccc(OC)c(CCn2cncc2-c2c[nH]c3ccccc23)c1,80.8%
21,COc1ccc2c(c1)[nH]c(=O)c1c3cc(C)c(C)cc3cn21,-14.8% (active)
22,O=C(O)c1ccccc1Oc1cc(-c2ccco2)nc(OCCBr)n1,100%
23,COc1ccc(-c2c(-c3ccc(OC)c(O)c3)cnc3ncnn23)cc1,106%
24,CCOC(=O)c1nn(C2CCCCO2)c2ccc(NC(=O)Cn3nnc4ccccc43)cc12 (stereo not given),98.8%
25,COc1ccc(C(O)c2cc3c(N)c(C(=O)Nc4ccc(Br)cc4)sc3nc2C)cc1 (stereo not given),-41.5% (active)

# From PubChem BioAssay (NCI)
